Inconclusive results are not listed. Activity calls are given as the source filed them. Rule for the calls, unless noted: active = hit-call score of the fitted dose curve at least 0.9, where 1 is the maximum; inactive = score below 0.9.
Key:
[1] = target: Peroxisome proliferator-activated receptor gamma (Homo sapiens) (UniProt P37231); experiment: OT_PPARg_PPARgSRC1_0480: Odyssey Thera (OT) 8-hour Protein-Complementation Assay for Peroxisome Proliferator-activated Receptor Gamma / SRC-1 Co-activator (AID 2283387; active = hit-call score of the fitted dose curve at least 0.9, where 1 is the maximum;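 note: nuclear to cytoplasmic split Venus YFP fluorescence ratio reporting PPARg SRC-1 interaction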)
Outline: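 Split-YFP (IFP1/IFP2) PPARg/SRC-1 reporter, HEK293T, 37 °C, 5% CO2; 8 h compound; formaldehyde fix + Draq5; high-content imaging, N/C ratio, ≥350 cells/image, positive direction vs DMSO.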

[2] = target: Peroxisome proliferator-activated receptor gamma (Homo sapiens) (UniProt P37231); experiment: OT_PPARg_PPARgSRC1_1440: Odyssey Thera (OT) 24-hour Protein-Complementation Assay for Peroxisome Proliferator-activated Receptor Gamma/ SRC-1 Co-activator (AID 2283388; active = hit-call score of the fitted dose curve at least 0.9, where 1 is the maximum;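 note: nuclear to cytoplasmic ratio of reconstituted Venus YFP fluorescence in fixed imaged cells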)
Outline: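 Protein-fragment complementation between PPARg and coactivator SRC-1 was measured by fluorescence imaging in transiently transfected HEK293T cells after 24 h treatment. Signal was quantified as N/C ratio in the 488 nm channel, with DMSO as negative control.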

[3] = CEETOX_H295R_11DCORT: CeeTox H295R High-throughput Steroidogenesis Assay for 11-Deoxycortisol (11DCORT) (AID 2283432); conditions: actives raise or lower the signal;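 note: human adrenal H295R cells prestimulated with 10 µM forskolin for 48 h; 11-deoxycortisol secreted into the medium measured by LC-MS/MS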
Outline: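 Steroidogenesis in human H295R cells: 48 h chemical exposure after forskolin priming, 11-deoxycortisol measured by LC-MS/MS.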

[4] = CEETOX_H295R_OHPREG: CeeTox H295R High-throughput Steroidogenesis Assay for OH-Pregnenolone (OHPREG) (AID 2283434); conditions: actives raise or lower the signal
Outline: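 Readout: HPLC-MS/MS of 17alpha-hydroxypregnenolone in medium after 48 h chemical exposure of H295R cells pretreated with forskolin. Values fitted bidirectionally relative to DMSO; chemicals reducing viability to 20–70% were retested after 10-fold dilution.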

[5] = CEETOX_H295R_OHPROG: CeeTox H295R High-throughput Steroidogenesis Assay for OH-Progesterone (OHPROG) (AID 2283435); conditions: actives raise or lower the signal;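 note: human adrenal H295R cells primed 48 h with 10 µM forskolin; 17alpha-hydroxyprogesterone secreted into medium measured by HPLC-MS/MS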
Outline: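 Steps: seed H295R cells and adhere overnight; stimulate with 10 uM forskolin for 48 h; replace with chemical-containing medium (0.1% DMSO) for 48 h; extract medium with MTBE; quantify 17alpha-hydroxyprogesterone by reverse-phase C18 HPLC-MS/MS against a 7-point curve.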

[6] = CEETOX_H295R_ANDR: CeeTox H295R High-throughput Steroidogenesis Assay for Androstenedione (ANDR) (AID 2283436); conditions: actives raise or lower the signal;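 note: human H295R adrenal cells exposed for 48 h with androstenedione measured in medium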
Outline: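 Steroidogenesis in H295R adrenal cells after 48 h dosing; androstenedione quantified by LC-MS/MS, with DMSO as negative control and baseline for bidirectional curve fitting.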

[7] = CEETOX_H295R_CORTIC: CeeTox H295R High-throughput Steroidogenesis Assay for Corticosterone (CORTIC) (AID 2283437); conditions: actives raise or lower the signal;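 note: human H295R adrenal cells prestimulated with forskolin before chemical exposure; corticosterone secreted into medium quantified by mass spectrometry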
Outline: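 Steps: seed H295R, adhere overnight; 10 uM forskolin 48 h; replace with chemical (0.1% DMSO) 48 h; extract medium with MTBE; quantify corticosterone by HPLC-MS/MS; score bidirectionally vs DMSO.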

[8] = CEETOX_H295R_CORTISOL: CeeTox H295R High-throughput Steroidogenesis Assay for Cortisol (AID 2283438); conditions: actives raise or lower the signal
Outline: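 Cortisol synthesis by H295R cells is measured 48 h after chemical dosing, following a 48 h stimulation with 10 uM forskolin. Hormone is extracted and quantified by HPLC-MS/MS, and activity is fitted bidirectionally against the DMSO control.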

[9] = CEETOX_H295R_DOC: CeeTox H295R High-throughput Steroidogenesis Assay for DOC (AID 2283439); conditions: actives raise or lower the signal
Outline: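 Steps: seed H295R, adhere overnight; 10 uM forskolin 48 h; replace with chemical medium (0.1% DMSO) 48 h; collect medium, MTBE extraction, HPLC-MS/MS for DOC. Viability then checked by MTT; cytotoxic chemicals diluted until viability ≥70%.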

[10] = CEETOX_H295R_ESTRONE: CeeTox H295R High-throughput Steroidogenesis Assay for Estrone (AID 2283441); conditions: actives raise or lower the signal
Outline: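 Estrone secreted into medium quantified by LC-MS/MS after dansyl chloride derivatization, following 48 h chemical exposure (0.1% DMSO final) of forskolin-prestimulated (10 uM, 48 h) H295R cells; gain or loss fitted against DMSO; MTT viability in same wells.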

[11] = CEETOX_H295R_PROG: CeeTox H295R High-throughput Steroidogenesis Assay for Progesterone (PROG) (AID 2283442); conditions: actives raise or lower the signal;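 note: human H295R adrenal cells primed with 10 µM forskolin before dosing; progesterone secreted into medium by H295R cells measured by HPLC-MS/MS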
Outline: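 Steps: seed H295R cells and let them adhere overnight; prime 48 h with 10 uM forskolin; dose with compound in DMSO at 0.1% final for 48 h; extract medium steroids with MTBE; measure progesterone by LC-MS/MS. MTT viability was run in the same wells.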

[12] = read-out: Tumor necrosis factor receptor superfamily member 6 (Homo sapiens) (UniProt P25445); experiment: LTEA_HepaRG_FAS: Life Technologies and Expression Analysis (LTEA) Assay for Fas cell surface death receptor (FAS) using HepaRG (AID 2283447); conditions: mRNA level, 48 h; actives raise or lower the signal
Outline: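 Differentiated human HepaRG cells, pre-cultured 48 h, were exposed in duplicate for 48 h to 8-point half-log concentrations (top 100 uM, 0.5% DMSO) in serum-free induction medium; FAS mRNA measured by qRT-PCR, normalized to ACTB/GAPDH/POLR2A, bidirectional fit versus DMSO.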

[13] = read-out: Fatty acid synthase (Homo sapiens) (UniProt P49327); experiment: LTEA_HepaRG_FASN: Life Technologies and Expression Analysis (LTEA) Assay for Fatty Acid Synthase (FASN) using HepaRG (AID 2283448); conditions: mRNA level, 48 h; actives raise or lower the signal
Outline: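 Cells were plated, cultured 48 h, switched to serum-free induction medium, then dosed in duplicate (max 100 uM, half-log dilutions, 0.5% DMSO) for 48 h. RNA was then isolated and FASN quantified by qRT-PCR.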

[14] = read-out: Cyclin Dependent Kinase Inhibitor 1A (CDKN1A), CDKN1A (gene 1026); experiment: LTEA_HepaRG_CDKN1A: Life Technologies and Expression Analysis (LTEA) Assay for Cyclin Dependent Kinase Inhibitor 1A (CDKN1A) using HepaRG (AID 2283450); conditions: mRNA level, 48 h; actives raise or lower the signal
Outline: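 Read-out is CDKN1A mRNA by TaqMan qRT-PCR, normalized to three housekeeping genes and fitted in both directions against the DMSO baseline. Human HepaRG cells were treated 48 h with test chemicals up to 100 uM in half-log steps, 0.5% DMSO.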

[15] = read-out: Cyclin D1 (CCND1), CCND1 (gene 595); experiment: LTEA_HepaRG_CCND1: Life Technologies and Expression Analysis (LTEA) Assay for Cyclin D1 (CCND1) using HepaRG (AID 2283451); conditions: mRNA level, 48 h; actives raise or lower the signal;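 for AC50: TaqMan qRT-PCR transcript level normalised to ACTB GAPDH and POLR2A housekeeping genes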
Outline: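 HepaRG plated 48 h, medium switched to serum-free induction medium, chemicals added in duplicate (top 100 uM, half-log steps, 0.5% DMSO) for 48 h, cells lysed, RNA measured by TaqMan qRT-PCR.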

[16] = read-out: catalase (CAT), CAT (gene 847); experiment: LTEA_HepaRG_CAT: Life Technologies and Expression Analysis (LTEA) Assay for catalase (CAT) using HepaRG (AID 2283452); conditions: mRNA level, 48 h; actives raise or lower the signal;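 for AC50: TaqMan qRT-PCR signal normalized to ACTB GAPDH and POLR2A housekeeping genes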
Outline: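 Differentiated HepaRG cells in serum-free induction medium were dosed 48 h in duplicate, eight half-log concentrations from 100 uM in 0.5% DMSO. Transcript measured by TaqMan qRT-PCR, normalised to ACTB/GAPDH/POLR2A, fitted bidirectionally against DMSO.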

[17] = read-out: flavin-containing dimethylaniline monooxygenases 3 (FMO3), FMO3 (gene 2328); experiment: LTEA_HepaRG_FMO3: Life Technologies and Expression Analysis (LTEA) Assay for flavin-containing dimethylaniline monooxygenases 3 (FMO3) using HepaRG (AID 2283453); conditions: mRNA level, 48 h; actives raise or lower the signal;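 for AC50: FMO3 transcript by TaqMan qRT-PCR normalized to ACTB GAPDH and POLR2A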
Outline: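 FMO3 transcript quantified by TaqMan qRT-PCR against three housekeeping genes after 48 h chemical exposure of HepaRG cells. Eight-point half-log series, top 100 uM, 0.5% DMSO vehicle; phenobarbital 1mM induction control; up- or down-regulation fitted.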

[18] = target: Retinoic acid receptor RXR-alpha (Homo sapiens) (UniProt P19793); experiment: OT_NURR1_NURR1RXRa_1440: Odyssey Thera (OT) 24-hour HEK293T Protein Complementation Assay for Nurr1/retinoid X receptor (RXR) (AID 2283386; active = hit-call score of the fitted dose curve at least 0.9, where 1 is the maximum)
Outline: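 Steps: fragment-tagged Nurr1 and RXRα expressed in HEK293T; compounds added; after 24 h, complemented reporter quantified by fluorescence intensity; signal increase over DMSO fitted as the single endpoint.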

[19] = read-out: Cyclin D2 (CCND2), CCND2 (gene 894); experiment: LTEA_HepaRG_CCND2: Life Technologies and Expression Analysis (LTEA) Assay for Cyclin D2 (CCND2) using HepaRG (AID 2283449); conditions: mRNA level, 48 h; actives raise or lower the signal;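 note: CCND2 transcript measured by TaqMan qRT-PCR and normalised to three housekeeping genes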
Outline: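 In this HepaRG study, an eight-point concentration series (max 100 uM, 0.5% DMSO) is applied for 48 h. CCND2 mRNA change is derived by qRT-PCR normalised to ACTB, GAPDH and POLR2A.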

Measured: AC50

Sequence of Retinoic acid receptor RXR-alpha (Homo sapiens) (P19793 whole entry, looked up, the tested form may be a part): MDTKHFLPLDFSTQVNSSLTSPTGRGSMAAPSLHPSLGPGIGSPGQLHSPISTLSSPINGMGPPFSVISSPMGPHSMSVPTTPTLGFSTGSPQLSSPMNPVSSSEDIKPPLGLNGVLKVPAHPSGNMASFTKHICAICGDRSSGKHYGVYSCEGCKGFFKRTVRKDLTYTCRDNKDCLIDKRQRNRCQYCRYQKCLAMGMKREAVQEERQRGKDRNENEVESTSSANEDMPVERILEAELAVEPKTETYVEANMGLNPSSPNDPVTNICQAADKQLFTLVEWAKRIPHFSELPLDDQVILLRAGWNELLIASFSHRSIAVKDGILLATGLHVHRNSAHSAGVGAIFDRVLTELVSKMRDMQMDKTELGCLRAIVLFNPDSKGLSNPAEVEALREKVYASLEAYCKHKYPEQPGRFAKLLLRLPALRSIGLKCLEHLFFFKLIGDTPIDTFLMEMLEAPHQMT
Sequence of Peroxisome proliferator-activated receptor gamma (Homo sapiens) (P37231 whole entry, looked up, the tested form may be a part): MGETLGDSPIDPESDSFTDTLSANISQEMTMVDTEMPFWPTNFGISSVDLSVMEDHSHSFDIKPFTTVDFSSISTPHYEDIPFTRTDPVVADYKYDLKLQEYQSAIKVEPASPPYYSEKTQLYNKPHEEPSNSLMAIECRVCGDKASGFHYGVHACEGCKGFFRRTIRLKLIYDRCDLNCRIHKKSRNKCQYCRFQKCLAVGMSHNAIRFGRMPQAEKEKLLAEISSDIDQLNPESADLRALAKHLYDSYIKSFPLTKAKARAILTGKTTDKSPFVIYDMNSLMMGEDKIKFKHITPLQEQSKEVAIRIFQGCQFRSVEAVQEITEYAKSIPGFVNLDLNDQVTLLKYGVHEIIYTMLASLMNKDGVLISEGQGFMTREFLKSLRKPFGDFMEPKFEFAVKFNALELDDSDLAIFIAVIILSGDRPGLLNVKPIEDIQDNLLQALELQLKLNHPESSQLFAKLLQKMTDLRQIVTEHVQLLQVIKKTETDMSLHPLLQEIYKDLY
Sequence of Fatty acid synthase (Homo sapiens) (P49327 whole entry, looked up): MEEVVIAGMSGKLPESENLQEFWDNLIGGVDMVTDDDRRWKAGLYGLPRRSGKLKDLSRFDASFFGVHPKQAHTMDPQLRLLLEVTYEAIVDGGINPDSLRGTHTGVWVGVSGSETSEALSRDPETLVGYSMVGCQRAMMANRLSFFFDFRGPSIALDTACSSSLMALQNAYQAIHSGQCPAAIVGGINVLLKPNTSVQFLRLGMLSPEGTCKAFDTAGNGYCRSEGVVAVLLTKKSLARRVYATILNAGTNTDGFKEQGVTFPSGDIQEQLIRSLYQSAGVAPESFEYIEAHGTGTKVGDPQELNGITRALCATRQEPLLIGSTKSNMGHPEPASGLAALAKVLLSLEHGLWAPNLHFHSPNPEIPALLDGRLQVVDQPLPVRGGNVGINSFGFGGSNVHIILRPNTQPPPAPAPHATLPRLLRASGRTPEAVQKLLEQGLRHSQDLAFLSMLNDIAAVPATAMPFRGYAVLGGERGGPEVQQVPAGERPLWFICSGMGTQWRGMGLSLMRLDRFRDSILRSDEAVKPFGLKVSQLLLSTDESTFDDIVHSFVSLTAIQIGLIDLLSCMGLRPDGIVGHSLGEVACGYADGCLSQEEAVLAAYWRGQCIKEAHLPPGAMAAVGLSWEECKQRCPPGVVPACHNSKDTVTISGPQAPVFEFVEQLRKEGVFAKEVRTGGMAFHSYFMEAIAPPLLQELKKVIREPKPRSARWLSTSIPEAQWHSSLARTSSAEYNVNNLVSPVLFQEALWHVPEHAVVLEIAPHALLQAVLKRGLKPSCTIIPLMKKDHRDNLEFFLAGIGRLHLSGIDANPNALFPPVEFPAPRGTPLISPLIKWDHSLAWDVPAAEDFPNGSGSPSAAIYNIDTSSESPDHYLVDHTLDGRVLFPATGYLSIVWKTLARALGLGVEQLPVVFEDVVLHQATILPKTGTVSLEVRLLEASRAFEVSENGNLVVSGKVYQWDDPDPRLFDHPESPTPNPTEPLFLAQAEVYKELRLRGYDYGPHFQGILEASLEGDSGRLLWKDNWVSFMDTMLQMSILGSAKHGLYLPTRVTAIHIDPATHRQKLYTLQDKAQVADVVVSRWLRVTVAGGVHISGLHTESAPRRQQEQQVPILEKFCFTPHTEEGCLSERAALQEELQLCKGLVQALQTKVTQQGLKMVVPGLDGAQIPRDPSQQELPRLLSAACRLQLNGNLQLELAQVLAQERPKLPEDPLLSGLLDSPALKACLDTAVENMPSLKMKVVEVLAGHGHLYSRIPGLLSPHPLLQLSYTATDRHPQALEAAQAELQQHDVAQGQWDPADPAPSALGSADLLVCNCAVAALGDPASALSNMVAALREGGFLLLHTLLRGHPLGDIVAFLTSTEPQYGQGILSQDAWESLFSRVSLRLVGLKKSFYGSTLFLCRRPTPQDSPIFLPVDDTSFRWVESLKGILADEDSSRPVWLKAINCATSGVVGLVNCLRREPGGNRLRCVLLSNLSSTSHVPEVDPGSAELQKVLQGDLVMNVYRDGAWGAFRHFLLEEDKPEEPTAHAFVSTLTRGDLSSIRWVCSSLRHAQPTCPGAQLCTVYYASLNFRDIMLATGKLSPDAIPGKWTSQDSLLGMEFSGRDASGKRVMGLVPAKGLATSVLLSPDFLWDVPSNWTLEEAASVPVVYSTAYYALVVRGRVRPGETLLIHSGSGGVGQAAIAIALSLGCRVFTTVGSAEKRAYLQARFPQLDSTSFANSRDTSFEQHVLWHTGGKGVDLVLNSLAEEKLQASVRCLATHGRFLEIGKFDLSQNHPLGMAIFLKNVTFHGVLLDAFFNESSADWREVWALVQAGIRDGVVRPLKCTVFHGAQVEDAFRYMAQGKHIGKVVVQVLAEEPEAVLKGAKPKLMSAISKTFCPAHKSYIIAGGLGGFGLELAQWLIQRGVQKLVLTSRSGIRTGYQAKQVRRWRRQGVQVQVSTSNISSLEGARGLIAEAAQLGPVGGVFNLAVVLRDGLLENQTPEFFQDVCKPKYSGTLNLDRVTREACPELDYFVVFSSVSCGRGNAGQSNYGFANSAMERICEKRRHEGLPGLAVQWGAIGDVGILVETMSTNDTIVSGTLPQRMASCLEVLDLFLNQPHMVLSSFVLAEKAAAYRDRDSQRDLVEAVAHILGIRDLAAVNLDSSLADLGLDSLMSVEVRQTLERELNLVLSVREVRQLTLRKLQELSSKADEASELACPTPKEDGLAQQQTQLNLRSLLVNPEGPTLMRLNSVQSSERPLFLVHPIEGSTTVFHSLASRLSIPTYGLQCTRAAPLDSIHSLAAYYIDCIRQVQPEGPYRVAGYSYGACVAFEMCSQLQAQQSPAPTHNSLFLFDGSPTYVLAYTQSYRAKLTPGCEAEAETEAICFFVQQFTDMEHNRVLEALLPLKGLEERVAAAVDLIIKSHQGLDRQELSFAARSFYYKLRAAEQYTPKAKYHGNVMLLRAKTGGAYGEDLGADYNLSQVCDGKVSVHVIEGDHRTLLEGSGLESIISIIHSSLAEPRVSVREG

C=CCc1cc(S(=O)(=O)c2ccc(O)c(CC=C)c2)ccc1O
active: [3] 6.4 µM | [4] 12.4 µM | [5] 0.165 µM | [7] 0.0971 µM | [8] 5.57 µM | [9] 0.673 µM | [11] 0.351 µM | [13] 81.4 µM | [15] 88.2 µM | [16] 71.6 µM | [17] 76.9 µM
inactive: [1] | [2] | [6] | [10] | [12] | [14]

c1ccc2cc3ccccc3cc2c1
active: [18] 72.7 µM
inactive: [1] | [2] | [12] | [13] | [19] | [14] | [15] | [16] | [17]

CCCc1ccccc1
inactive: [18] | [1] | [2] | [12] | [13] | [14] | [15] | [16] | [17]

CCc1cccc(CC)c1N
inactive: [18] | [12] | [13] | [19] | [14] | [15] | [16] | [17]

Reference: PubChem BioAssay (EPA / NIEHS)
